PubChem BioAssay AID1159580 (chemical genetic matrix, 2015)
About 2,000 (36%) of roughly 5,500 compounds were called active. Inconclusive results (about 18%) are left out. No stated cut-off is given here; in the data, active means normalized growth mostly below about 0.91 (no sharp cut-off); inconclusive means no clear call, values can overlap the other calls; inactive means mostly above about 0.92. This is one part of the list.

Experiment: chemical genetic growth profiling, strain panel (AID 1159580);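 further: tested at 20 µM; growth read once vehicle control cultures reached saturation at 30 °C; 1 = growth at the plate median or of vehicle wells; lower values mean less growth of the strain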
Conditions: growth OD
[1] = S. cerevisiae deletion strains, locus YAL040C, strain CLN3, active compounds read low
[2] = S. cerevisiae deletion strains, locus YCL061C, strain MRC1 (second series), active compounds read low
[3] = S. cerevisiae deletion strains, locus YDR363W, strain ESC2, active compounds read low
[4] = S. cerevisiae deletion strains, locus YER002W, strain NOP16, active compounds read low
[5] = S. cerevisiae deletion strains, locus YNL128W, strain TEP1, active compounds read low
[6] = S. cerevisiae deletion strains, locus YNL153C, strain GIM3, active compounds read low
[7] = S. cerevisiae deletion strains, locus YNL175C, strain NOP13, active compounds read low
[8] = S. cerevisiae deletion strains, locus YNL197C, strain WHI3, active compounds read low
[9] = S. cerevisiae deletion strains, locus YNL224C, strain SQS1, active compounds read low
[10] = S. cerevisiae deletion strains, locus YOR083W, strain WHI5 (second series), active compounds read low
[11] = S. cerevisiae deletion strains, locus YGR078C, strain PAC10, active compounds read low
[12] = S. cerevisiae deletion strains, locus YGR229C, strain SMI1, active compounds read low
[13] = S. cerevisiae deletion strains, locus YJR075W, strain HOC1, active compounds read low
[14] = S. cerevisiae deletion strains, locus YPL055C, strain LGE1, active compounds read low
[15] = S. cerevisiae deletion strains, locus YPL241C, strain CIN2, active compounds read low
[16] = S. cerevisiae deletion strains, locus YDL101C, strain DUN1, active compounds read low
[17] = S. cerevisiae deletion strains, locus YHR030C, strain SLT2, active compounds read low

Measured: normalized growth

CCCn1c(=O)c2[nH]c(-c3ccc(S(=O)(=O)O)cc3)nc2n(CCC)c1=O
inactive: [1] 0.994 | [2] 1.01 | [3] 0.958 | [4] 0.997 | [5] 1 | [6] 1.01 | [7] 0.985 | [8] 0.99 | [9] 1 | [10] 0.979

CC(C)CC(NP(=O)(O)O[C@@H]1O[C@@H](C)[C@H](O)[C@@H](O)[C@H]1O)C(=O)NC(Cc1c[nH]c2ccccc12)C(=O)O (some centres not stated)
inactive: [1] 1.01 | [2] 1.01 | [3] 1.01 | [4] 1 | [11] 1.02 | [12] 1.03 | [13] 1.03 | S. cerevisiae deletion strains, locus YMR307W, strain GAS1, active compounds read low 0.994 | [5] 0.993 | [6] 1.04 | [7] 0.998 | [8] 1 | [9] 0.997 | [10] 1.01 | [14] 1.02 | [15] 1.01

O=C1/C(=C/c2c(F)cccc2Cl)Cc2ccccc21
active: S. cerevisiae deletion strains, locus YLR113W, strain HOG1, active compounds read low 0.834
inactive: S. cerevisiae deletion strains, locus YAR019C, strain CDC15, active compounds read low 0.965 | S. cerevisiae deletion strains, locus YBL105C, strain PKC1, active compounds read low 0.965 | S. cerevisiae deletion strains, locus YBR135W, strain CKS1, active compounds read low 0.959 | S. cerevisiae deletion strains, locus YBR136W, strain MEC1, active compounds read low 0.962 | S. cerevisiae deletion strains, locus YBR160W, strain CDC28, active compounds read low 0.964 | S. cerevisiae deletion strains, locus YDL017W, strain CDC7, active compounds read low 0.963 | S. cerevisiae deletion strains, locus YDL028C, strain MPS1, active compounds read low 0.96 | [16] 0.96 | S. cerevisiae deletion strains, locus YDL108W, strain KIN28, active compounds read low 0.967 | S. cerevisiae deletion strains, locus YDL132W, strain cdc53, active compounds read low 0.96 | S. cerevisiae deletion strains, locus YDL214C, strain PRR2, active compounds read low 0.96 | S. cerevisiae deletion strains, locus YDR052C, strain DBF4, active compounds read low 0.977 | S. cerevisiae deletion strains, locus YDR054C, strain cdc34, active compounds read low 0.961 | S. cerevisiae deletion strains, locus YDR226W, strain ADK1, active compounds read low 0.967 | S. cerevisiae deletion strains, locus YDR477W, strain SNF1, active compounds read low 0.945 | S. cerevisiae deletion strains, locus YER123W, strain YCK3, active compounds read low 0.876 | S. cerevisiae deletion strains, locus YER133W, strain GLC7, active compounds read low 0.948 | S. cerevisiae deletion strains, locus YFL009W, strain cdc4, active compounds read low 0.961 | S. cerevisiae deletion strains, locus YFL029C, strain CAK1, active compounds read low 0.961 | S. cerevisiae deletion strains, locus YFR003C, strain YPI1, active compounds read low 0.962 | S. cerevisiae deletion strains, locus YFR019W, strain FAB1, active compounds read low 0.903 | S. cerevisiae deletion strains, locus YFR028C, strain CDC14, active compounds read low 0.96 | S. cerevisiae deletion strains, locus YGR040W, strain KSS1, active compounds read low 0.947 | S. cerevisiae deletion strains, locus YGR052W, strain FMP48, active compounds read low 0.974 | S. cerevisiae deletion strains, locus YGR092W, strain DBF2, active compounds read low 0.841 | [17] 0.882 | S. cerevisiae deletion strains, locus YHR079C, strain IRE1, active compounds read low 0.884 | S. cerevisiae deletion strains, locus YHR082C, strain KSP1, active compounds read low 0.916 | S. cerevisiae deletion strains, locus YHR205W, strain SCH9, active compounds read low 0.871 | S. cerevisiae deletion strains, locus YIL147C, strain SLN1, active compounds read low 0.963 | S. cerevisiae deletion strains, locus YJL095W, strain BCK1, active compounds read low 0.927 | S. cerevisiae deletion strains, locus YJL128C, strain PBS2, active compounds read low 0.929 | S. cerevisiae deletion strains, locus YJL157C, strain FAR1, active compounds read low 0.945 | S. cerevisiae deletion strains, locus YJR016C, strain ILV3, active compounds read low 0.965 | S. cerevisiae deletion strains, locus YJR066W, strain TOR1 (second series), active compounds read low 0.906 | S. cerevisiae deletion strains, locus YJR066W, strain TOR1, active compounds read low 0.892 | S. cerevisiae deletion strains, locus YKL048C, strain ELM1, active compounds read low 0.968 | S. cerevisiae deletion strains, locus YKL067W, strain YNK1, active compounds read low 0.961 | S. cerevisiae deletion strains, locus YKL101W, strain HSL1, active compounds read low 0.965 | S. cerevisiae deletion strains, locus YKL193C, strain SDS22, active compounds read low 0.961 | S. cerevisiae deletion strains, locus YKL203C, strain TOR2, active compounds read low 1.03 | S. cerevisiae deletion strains, locus YLR133W, strain CKI1, active compounds read low 0.955 | S. cerevisiae deletion strains, locus YLR403W, strain SFP1, active compounds read low 0.927 | S. cerevisiae deletion strains, locus YML070W, strain DAK1, active compounds read low 0.929 | S. cerevisiae deletion strains, locus YMR001C, strain CDC5, active compounds read low 0.961 | S. cerevisiae deletion strains, locus YMR205C, strain PFK2 (second series), active compounds read low 0.956 | S. cerevisiae deletion strains, locus YMR277W, strain FCP1, active compounds read low 0.963 | S. cerevisiae deletion strains, locus YNL006W, strain LST8, active compounds read low 0.97 | S. cerevisiae deletion strains, locus YNL020C, strain ARK1, active compounds read low 0.947 | S. cerevisiae deletion strains, locus YNL161W, strain CBK1, active compounds read low 0.965 | S. cerevisiae deletion strains, locus YNL183C, strain NPR1, active compounds read low 0.9 | S. cerevisiae deletion strains, locus YNL207W, strain RIO2, active compounds read low 0.965 | S. cerevisiae deletion strains, locus YNL222W, strain SSU72, active compounds read low 0.965 | S. cerevisiae deletion strains, locus YNL307C, strain MCK1 (second series), active compounds read low 0.885 | S. cerevisiae deletion strains, locus YOL078W, strain AVO1, active compounds read low 0.962 | S. cerevisiae deletion strains, locus YOL136C, strain PFK27, active compounds read low 0.92 | S. cerevisiae deletion strains, locus YOR061W, strain CKA2, active compounds read low 0.942 | S. cerevisiae deletion strains, locus YOR119C, strain RIO1, active compounds read low 0.952 | S. cerevisiae deletion strains, locus YOR231W, strain MKK1, active compounds read low 0.92 | S. cerevisiae deletion strains, locus YOR329C, strain SCD5, active compounds read low 0.963 | S. cerevisiae deletion strains, locus YPL031C, strain PHO85, active compounds read low 0.928 | S. cerevisiae deletion strains, locus YPL153C, strain RAD53, active compounds read low 0.947 | S. cerevisiae deletion strains, locus YPL204W, strain HRR25, active compounds read low 0.927 | S. cerevisiae deletion strains, locus YPL209C, strain IPL1, active compounds read low 0.968 | S. cerevisiae deletion strains, locus YPL256C, strain CLN2, active compounds read low 0.887 | S. cerevisiae deletion strains, locus YPR025C, strain CCL1, active compounds read low 0.957 | S. cerevisiae deletion strains, locus YPR106W, strain ISR1, active compounds read low 0.957 | S. cerevisiae deletion strains, locus YPR111W, strain DBF20, active compounds read low 0.957 | S. cerevisiae deletion strains, strain NNK1, active compounds read low 0.943 | S. cerevisiae deletion strains, strain TSCII, active compounds read low 0.962

O=C1NC(c2c(F)cccc2Cl)Nc2ccccc21 (configuration not stated)
inactive: S. cerevisiae deletion strains, locus YAL013W, strain DEP1, active compounds read low 1.01 | S. cerevisiae deletion strains, locus YBR229C, strain ROT2, active compounds read low 1.01 | S. cerevisiae deletion strains, locus YCL061C, strain MRC1, active compounds read low 1.03 | [16] 1.02 | S. cerevisiae deletion strains, locus YDL134C, strain PPH21, active compounds read low 1 | S. cerevisiae deletion strains, locus YDR150W, strain NUM1, active compounds read low 0.987 | S. cerevisiae deletion strains, locus YEL061C, strain CIN8, active compounds read low 1 | [11] 1.03 | [12] 0.988 | [17] 1 | S. cerevisiae deletion strains, locus YHR087W, strain rtc3, active compounds read low 1.02 | S. cerevisiae deletion strains, locus YJL187C, strain SWE1, active compounds read low 1 | S. cerevisiae deletion strains, locus YJR043C, strain POL32, active compounds read low 0.998 | [13] 0.998 | S. cerevisiae deletion strains, locus YKL190W, strain CNB1, active compounds read low 1.01 | S. cerevisiae deletion strains, locus YLR039C, strain RIC1, active compounds read low 0.94 | S. cerevisiae deletion strains, locus YLR058C, strain SHM2 (second series), active compounds read low 1.02 | S. cerevisiae deletion strains, locus YLR085C, strain ARP6, active compounds read low 0.984 | S. cerevisiae deletion strains, locus YLR262C, strain YPT6, active compounds read low 0.926 | S. cerevisiae deletion strains, locus YML094W, strain GIM5, active compounds read low 1.05 | S. cerevisiae deletion strains, locus YMR219W, strain ESC1, active compounds read low 1 | S. cerevisiae deletion strains, locus YMR263W, strain SAP30, active compounds read low 0.978 | [6] 1.01 | S. cerevisiae deletion strains, locus YNL298W, strain CLA4 (second series), active compounds read low 0.979 | S. cerevisiae deletion strains, locus YNL322C, strain KRE1, active compounds read low 1 | S. cerevisiae deletion strains, locus YNR030W, strain Alg12, active compounds read low 1.02 | [14] 1 | [15] 1.04 | S. cerevisiae deletion strains, locus YPR135W, strain CTF4, active compounds read low 1.06 | S. cerevisiae strains, strain wild type, active compounds read low 1.01
